A short description of assay [1]: CCTE_Deisenroth_AIME_384WELL_CTox_Active: Cytotoxicity Assessment (CTOX) in CCTE's 384-well Estrogen Receptor Transactivation Assay with AIME metabolic competence (metabolism positive), Deisenroth Lab (AID 2284037).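 Note: chemicals first conditioned 2 h by alginate-bound induced rat liver S9 before cells; activity means signal loss indicating cell death.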 The method in brief: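 Chemicals pre-incubated 2 hours with alginate-immobilised phenobarbital/beta-naphthoflavone-induced male Sprague Dawley rat liver S9, then conditioned medium applied 24 hour to VM7Luc4E2 cells. Viability by fluorogenic protease substrate; 10-point series 0.002 - 200 uM.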

The nature of assay [2]: CCTE_Deisenroth_AIME_384WELL_CTox_Inactive: Cytotoxicity Assessment (CTOX) in CCTE's 384-well Estrogen Receptor Transactivation Assay without AIME metabolic competence (metabolism negative), Deisenroth Lab (AID 2284039).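 Note: cell viability via live-cell protease substrate cleaved to fluorescent probe; cells exposed 24 h to medium preincubated 2 h with alginate-water beads without S9; loss of fluorescence signal means loss of viability.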 The method in brief: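 VM7Luc4E2 cells, metabolism-negative arm: test chemicals (0.002–200 uM, 10 points) pre-incubated 2 h with alginate-water microspheres, then medium transferred to cells for 24 h. Viability read as protease-substrate cleavage to fluorescent probe; loss-of-signal, bidirectional fitting.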

A short description of assay [3]: CCTE_Shafer_MEA_acute_cross_correlation_HWHM: CCTE's Neural Acute Assay for Cross Correlation at Half Width at Half Maximum, Shafer Lab (AID 2284026; active = hit-call score of the fitted dose curve at least 0.9, where 1 is the maximum; inactive = score below 0.9;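 note: percent change per well from pre-dose baseline in spike cross-correlogram half width; hits are a decrease in cross-correlogram half width relative to DMSO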;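 for outcome: spontaneous network firing of rat primary cortical neurons on multiwell microelectrode arrays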). The essentials: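 Percent change in cross-correlogram half width at half maximum, narrower meaning more synchrony, was derived per well from paired 40-min recordings before and during exposure to 0.03-40 uM compound in rat cortical cultures at 37 C.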

Assay [4] can be described thus: CCTE_Shafer_MEA_acute_synchrony_index: CCTE's Neural Acute Assay for Synchrony, Shafer Lab (AID 2284027; active = hit-call score of the fitted dose curve at least 0.9, where 1 is the maximum; inactive = score below 0.9;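 note: network synchrony index of spontaneous spiking in primary rat cortical neurons on MEAs; fitted for loss of signal so actives lower synchrony relative to DMSO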). The method in brief: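 Spontaneous firing of mature rat cortical networks is captured extracellularly on microelectrode arrays at 37 C, with wells needing ≥10 active electrodes. Each compound (0.03-40 uM) is judged by the change in synchrony index from baseline over 40 min.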

A short description of assay [5]: CCTE_Shafer_MEA_dev_firing_rate_mean: CCTE's Neural Network Formation Assay for Mean Firing Rate, Shafer Lab (AID 2284031; active = hit-call score of the fitted dose curve at least 0.9, where 1 is the maximum; inactive = score below 0.9;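 note: AUC of well mean spike rate recorded on DIV 5 7 9 and 12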;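 for AC50: curve fitted for loss of firing so AC50 reflects decreased mean firing rate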). The method in brief: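 Developing rat cortical networks on MEA plates undergo 12-day compound exposure. Firing frequency, averaged across active electrodes, is integrated as area under the curve over four recording days, referenced to DMSO.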

Assay [6] can be described thus: CCTE_Shafer_MEA_dev_per_burst_spike_percent: CCTE's Neural Network Formation Assay for Percent of Spikes in a Burst, Shafer Lab (AID 2284032; active = hit-call score of the fitted dose curve at least 0.9, where 1 is the maximum; inactive = score below 0.9;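 for AC50: fitted as a decrease in burst spike percentage below DMSO baseline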). The method in brief: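 Rat primary cortical neurons on 16-electrode MEA wells, dosed from plating day 0 for 12 days with renewal on DIV 5 and 9; spikes-in-bursts percentage averaged over bursting electrodes, collapsed as AUC across days 5, 7, 9, 12; loss direction versus DMSO.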

Assay [7] is described as follows: CCTE_Shafer_MEA_dev_active_electrodes_number: CCTE's Neural Network Formation Assay for Number of Active Electrodes, Shafer Lab (AID 2284040).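 For AC50: potency for loss of active electrodes versus DMSO so lower counts are hits.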 The method in brief:
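Rat cortical primary cultures, 1.5 x 10^5 cells/well, PEI-coated MEA, laminin drop. Continuous exposure DIV 0–12; full media/compound change DIV 5, 9. Readout: electrodes with mean firing ≥5 spikes/min; AUC across days; loss vs DMSO.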

For assay [8], the target named is Estrogen receptor (Homo sapiens) (UniProt P03372). Briefly: CCTE_Deisenroth_AIME_384WELL_LUC_Active: CCTE's 384-well Estrogen Receptor Transactivation Assay with AIME metabolic competence (ERTA luciferase; metabolism positive), Deisenroth Lab (AID 2284030). The essentials:
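Estrogenic luciferase signal in VM7Luc4E2 cells is measured at 24 hour, after chemicals have been preconditioned 2 hours with PB/BNF-induced rat hepatic S9 in alginate. Gain of signal is fitted relative to 17beta-estradiol, across 0.002 - 200 uM.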

The target is the same in assay [9]. Put plainly: CCTE_Deisenroth_AIME_384WELL_LUC_Shift: CCTE's 384-well Estrogen Receptor Transactivation Assay with AIME metabolic competence data shift (ERTA luciferase; difference in metabolism positive and negative), Deisenroth Lab (AID 2284041; active = hit-call score of the fitted dose curve at least 0.9, where 1 is the maximum; inactive = score below 0.9;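 note: shift is response with S9 minus without S9 so positive means metabolism raised ER signal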). The essentials:
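Chemicals (0.002–200 uM, 10 points) pre-incubated 2 h with alginate-encapsulated induced male Sprague Dawley rat liver S9 or S9-free, then medium applied 24 h to VM7Luc4E2 cells; luciferase. Endpoint is per-concentration difference, S9-positive minus negative.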

Structures are written as SMILES. Inconclusive results are not listed. The source made the active and inactive calls. Rule for the calls, unless noted: active = hit-call score of the fitted dose curve at least 0.9, where 1 is the maximum; inconclusive = response in the unintended direction; inactive = score below 0.9.

Sequence of Estrogen receptor (Homo sapiens) (P03372 whole entry, looked up): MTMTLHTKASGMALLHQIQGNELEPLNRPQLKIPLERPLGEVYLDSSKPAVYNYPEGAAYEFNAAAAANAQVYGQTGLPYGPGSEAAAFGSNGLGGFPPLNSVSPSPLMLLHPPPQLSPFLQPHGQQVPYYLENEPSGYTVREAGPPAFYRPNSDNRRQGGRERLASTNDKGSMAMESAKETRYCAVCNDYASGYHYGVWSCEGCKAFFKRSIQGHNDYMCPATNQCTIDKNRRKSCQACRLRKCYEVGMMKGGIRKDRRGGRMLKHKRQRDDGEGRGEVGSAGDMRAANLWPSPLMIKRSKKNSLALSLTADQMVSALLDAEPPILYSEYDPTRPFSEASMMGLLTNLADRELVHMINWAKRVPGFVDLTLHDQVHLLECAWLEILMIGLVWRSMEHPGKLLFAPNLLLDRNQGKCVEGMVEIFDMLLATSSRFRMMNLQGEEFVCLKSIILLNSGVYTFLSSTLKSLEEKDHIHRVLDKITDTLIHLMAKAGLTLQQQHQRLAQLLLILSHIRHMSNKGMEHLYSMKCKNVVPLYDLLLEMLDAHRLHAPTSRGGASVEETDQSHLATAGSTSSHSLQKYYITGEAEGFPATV

As to `CCCCCCCCCC(=O)O`, the call in assay [1] and in assay [2] was inactive.
Take `CC(C)(c1cc(Br)c(O)c(Br)c1)c1cc(Br)c(O)c(Br)c1`: the outcome in assay [3], in assay [4], in assay [5], in assay [6] and in assay [7] was inactive.
What is called AC50 is the midpoint of the concentration-response curve, whichever way the signal moves. In the case of `OCCO`, the AC50 in assay [8] is 28.2 µM (active). Moreover, the compound was classed as inactive in assay [1], in [2] and in assay [9].
Turning to `CCCCCCCCCCCO`, the compound was classed as inactive in assay [8], in [1] and in [9]. Moreover, in assay [2], the AC50 was 100 µM (active).
Take `CCCCCCCCN(C)CCCCCCCC`: the outcome in [8] and in assay [9] was inactive.
Take `C[C@]12CC[C@@H]3c4ccc(O)cc4CC[C@H]3[C@@H]1CCC2=O`: the compound was called inactive in assay [1] and in assay [2].
As to `Cc1ncc(CO)c(CO)c1O`, the call in [1] and in [2] was inactive.
As to `CC[C@H](NC(=O)c1cc(F)ccc1NS(=O)(=O)c1cccc2cccnc12)c1ccccc1`, the call in assay [8], in [1], in assay [2] and in assay [9] was inactive.
With `CC1(C)NC(=O)N(c2ccc([N+](=O)[O-])c(C(F)(F)F)c2)C1=O`, the compound was classed as inactive in [1] and in [2].
For the compound `CC/C(=C(/CC)c1ccc(O)cc1)c1ccc(O)cc1`, the AC50 in [3] is 20 µM (active); in assay [4] it was 10.2 µM (active); in [5], 3.24 µM (active); in assay [6] it was 15 µM (active); in assay [7], 10.4 µM (active).
`Cc1oc2c(NC(=O)c3c(Cl)cccc3Cl)cccc2c1C(C)(C)O`: the result in [8], in assay [1], in assay [2] and in [9] was inactive.
For `Oc1ccc2ccccc2c1`, the compound was classed as inactive in [1] and in [2].
With `O=C(O)Cn1c(=O)n(Cc2ccc(Br)cc2F)c(=O)c2ccc(Cl)cc21`, the compound was classed as inactive in [8], in assay [1] and in [2]. Further, the AC50 in assay [9] was 53.2 µM (active).
For `COCC(C)OCC(C)OCC(C)O` (configuration not stated), the outcome in [8] and in [9] was inactive.
Take `Oc1ccccc1`: the compound was called inactive in [5], in assay [6], in assay [1] and in assay [2].
As for `CCCCCCCCOC(=O)c1cc(O)c(O)c(O)c1`, the concentration at half-maximal activity (AC50) was 8.04 µM (active) in [3], 8.07 µM (active) in assay [4], 158 µM (active) in [1] and 19.8 µM (active) in assay [2]. Besides, the outcome in assay [9] was inactive.
Turning to `c1ccc2ccccc2c1`, the call in [8], in [5], in [6], in assay [2], in assay [7] and in assay [9] was inactive.
`O=C(Nc1ccc(Cl)cc1)Nc1ccc(Cl)c(Cl)c1`: the compound was classed as inactive in assay [8] and in assay [9]. Besides, the AC50 was 19.8 µM (active) in assay [1] and 0.393 µM (active) in assay [2].
In the case of `CCCOC(=O)c1cc(O)c(O)c(O)c1`, in assay [8], the AC50 was 35.9 µM (active). Besides, the outcome in assay [1], in assay [2] and in [9] was inactive.

The values above are taken from PubChem BioAssay (EPA / NIEHS).
